Where “and” joins values, the source holds several entries; their conditions need not be identical. Identical values can stand only once. The campaign covered roughly 5,500 compounds. About 2,000 (36%) were called active. Another 18% or so got no clear call; they are omitted. Rule as the data show it: active = normalized growth mostly below about 0.91 (no sharp cut-off); inconclusive = no clear call, values can overlap the other calls; inactive = mostly above about 0.92. Some of the results follow. Some compounds were tested as several samples or in several runs, with calls that do not always agree.
Test: chemical genetic growth profiling, strain panel (AID 1159580);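 also: tested at 20 µM; growth read once vehicle control cultures reached saturation at 30 °C; 1 = growth at the plate median or of vehicle wells; lower values mean less growth of the strain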
Details: growth OD

Measured: normalized growth

CCN(CC)C(=S)SSC(=S)N(CC)CC
0.0635 (active) and 0.949 (inactive): S. cerevisiae deletion strains, locus YJR075W, strain HOC1, stronger effect = lower value
0.0502 (active) and 0.997 (inactive): S. cerevisiae deletion strains, locus YNL322C, strain KRE1, stronger effect = lower value
inactive: S. cerevisiae deletion strains, locus YOL147C, strain pex11, stronger effect = lower value 0.946
0.0528 (active) and 0.999 (inactive): S. cerevisiae deletion strains, locus YPL241C, strain CIN2, stronger effect = lower value
active: S. cerevisiae deletion strains, locus YKL009W, strain mrt4, stronger effect = lower value 0.606 | S. cerevisiae deletion strains, locus YKL068W, stronger effect = lower value 0.0556 | S. cerevisiae deletion strains, locus YKL085W, strain MDH1 (second series), stronger effect = lower value 0.0512 | S. cerevisiae deletion strains, locus YKL085W, strain MDH1, stronger effect = lower value 0.0512 | S. cerevisiae deletion strains, locus YKL160W, strain elf1, stronger effect = lower value 0.0678 | S. cerevisiae deletion strains, locus YKL190W, strain CNB1, stronger effect = lower value 0.0509 | S. cerevisiae deletion strains, locus YKR001C, strain vps1, stronger effect = lower value 0.0705 | S. cerevisiae deletion strains, locus YKR026C, strain gcn3, stronger effect = lower value 0.0628 | S. cerevisiae deletion strains, locus YKR091W, strain srl3, stronger effect = lower value 0.0583 | S. cerevisiae deletion strains, locus YLL001W, strain dnm1, stronger effect = lower value 0.0613 | S. cerevisiae deletion strains, locus YLL026W, stronger effect = lower value 0.0601 | S. cerevisiae deletion strains, locus YLL041C, strain sdh2, stronger effect = lower value 0.0577 | S. cerevisiae deletion strains, locus YLR027C, strain aat2, stronger effect = lower value 0.0572 | S. cerevisiae deletion strains, locus YLR039C, strain RIC1, stronger effect = lower value 0.0861 | S. cerevisiae deletion strains, locus YLR058C, strain SHM2, stronger effect = lower value 0.0583 | S. cerevisiae deletion strains, locus YLR102C, strain apc9, stronger effect = lower value 0.0612 | S. cerevisiae deletion strains, locus YLR113W, strain HOG1, stronger effect = lower value 0.133 | S. cerevisiae deletion strains, locus YLR221C, strain rsa3, stronger effect = lower value 0.0619 | S. cerevisiae deletion strains, locus YLR258W, strain gsy2, stronger effect = lower value 0.0609 | S. cerevisiae deletion strains, locus YLR262C, strain YPT6 (second series), stronger effect = lower value 0.0822 | S. cerevisiae deletion strains, locus YLR262C, strain YPT6, stronger effect = lower value 0.109 | S. cerevisiae deletion strains, locus YLR268W, strain sec22, stronger effect = lower value 0.061 | S. cerevisiae deletion strains, locus YLR320W, strain mms22, stronger effect = lower value 0.087 | S. cerevisiae deletion strains, locus YLR330W, strain CHS5, stronger effect = lower value 0.0617 | S. cerevisiae deletion strains, locus YLR342W, strain FKS1 (second series), stronger effect = lower value 0.0677 | S. cerevisiae deletion strains, locus YLR342W, strain FKS1, stronger effect = lower value 0.0645 | S. cerevisiae deletion strains, locus YLR357W, strain rsc2, stronger effect = lower value 0.119 | S. cerevisiae deletion strains, locus YLR370C, strain arc18, stronger effect = lower value 0.0622 | S. cerevisiae deletion strains, locus YLR371W, strain rom2, stronger effect = lower value 0.0655 | S. cerevisiae deletion strains, locus YLR384C, strain iki3, stronger effect = lower value 0.0605 | S. cerevisiae deletion strains, locus YLR418C, strain cdc73, stronger effect = lower value 0.0926 | S. cerevisiae deletion strains, locus YML016C, strain PPZ1, stronger effect = lower value 0.052 | S. cerevisiae deletion strains, locus YML032C, strain rad52, stronger effect = lower value 0.263 | S. cerevisiae deletion strains, locus YML120C, strain ndi1, stronger effect = lower value 0.0591 | S. cerevisiae deletion strains, locus YML124C, strain tub3, stronger effect = lower value 0.0572 | S. cerevisiae deletion strains, locus YMR058W, strain fet3, stronger effect = lower value 0.0624 | S. cerevisiae deletion strains, locus YMR078C, strain ctf18, stronger effect = lower value 0.073 | S. cerevisiae deletion strains, locus YMR125W, strain sto1, stronger effect = lower value 0.0735 | S. cerevisiae deletion strains, locus YMR129W, stronger effect = lower value 0.0588 | S. cerevisiae deletion strains, locus YMR205C, strain PFK2, stronger effect = lower value 0.088 | S. cerevisiae deletion strains, locus YMR223W, strain ubp8, stronger effect = lower value 0.0608 | S. cerevisiae deletion strains, locus YMR231W, strain pep5, stronger effect = lower value 0.0654 | S. cerevisiae deletion strains, locus YMR263W, strain SAP30, stronger effect = lower value 0.0587 | S. cerevisiae deletion strains, locus YMR307W, strain GAS1, stronger effect = lower value 0.0974 | S. cerevisiae deletion strains, locus YNL067W, strain RPL9B, stronger effect = lower value 0.0505 | S. cerevisiae deletion strains, locus YNL071W, strain lat1, stronger effect = lower value 0.0618 | S. cerevisiae deletion strains, locus YNL128W, strain TEP1, stronger effect = lower value 0.0626 and 0.0798 | S. cerevisiae deletion strains, locus YNL153C, strain GIM3, stronger effect = lower value 0.0777 | S. cerevisiae deletion strains, locus YNL175C, strain NOP13, stronger effect = lower value 0.342 | S. cerevisiae deletion strains, locus YNL183C, strain NPR1, stronger effect = lower value -0.00035 | S. cerevisiae deletion strains, locus YNL197C, strain WHI3, stronger effect = lower value 0.0658 | S. cerevisiae deletion strains, locus YNL209W, strain ssb2, stronger effect = lower value 0.06 | S. cerevisiae deletion strains, locus YNL224C, strain SQS1, stronger effect = lower value 0.179 | S. cerevisiae deletion strains, locus YNL233W, strain BNI4, stronger effect = lower value 0.0544 | S. cerevisiae deletion strains, locus YNL248C, strain rpa49, stronger effect = lower value 0.0771 | S. cerevisiae deletion strains, locus YNL250W, strain rad50, stronger effect = lower value 0.0637 | S. cerevisiae deletion strains, locus YNL271C, strain bni1, stronger effect = lower value 0.0645 | S. cerevisiae deletion strains, locus YNL298W, strain CLA4, stronger effect = lower value 0.0615 | S. cerevisiae deletion strains, locus YNL307C, strain MCK1, stronger effect = lower value 0.0703 | S. cerevisiae deletion strains, locus YNL322C, strain KRE1 (second series), stronger effect = lower value 0.0666 | S. cerevisiae deletion strains, locus YNR049C, strain mso1, stronger effect = lower value 0.0606 | S. cerevisiae deletion strains, locus YNR052C, strain pop2, stronger effect = lower value 0.138 | S. cerevisiae deletion strains, locus YOL006C, strain TOP1, stronger effect = lower value 0.104 | S. cerevisiae deletion strains, locus YOL012C, strain htz1 0.179 | S. cerevisiae deletion strains, locus YOR001W, strain rrp6, stronger effect = lower value 0.0666 | S. cerevisiae deletion strains, locus YOR061W, strain CKA2, stronger effect = lower value 0.0499 | S. cerevisiae deletion strains, locus YOR069W, strain VPS5, stronger effect = lower value 0.0518 | S. cerevisiae deletion strains, locus YOR070C, strain gyp1, stronger effect = lower value 0.0741 | S. cerevisiae deletion strains, locus YOR080W, strain dia2, stronger effect = lower value 0.0684 | S. cerevisiae deletion strains, locus YOR083W, strain WHI5 (second series), stronger effect = lower value 0.0704 | S. cerevisiae deletion strains, locus YOR083W, strain WHI5, stronger effect = lower value 0.0659 | S. cerevisiae deletion strains, locus YOR106W, strain vam3, stronger effect = lower value 0.0652 | S. cerevisiae deletion strains, locus YOR136W, strain idh2, stronger effect = lower value 0.0727 | S. cerevisiae deletion strains, locus YOR144C, strain elg1, stronger effect = lower value 0.803 | S. cerevisiae deletion strains, locus YOR184W, strain ser1, stronger effect = lower value 0.0638 | S. cerevisiae deletion strains, locus YOR231W, strain MKK1, stronger effect = lower value 0.117 | S. cerevisiae deletion strains, locus YOR265W, strain rbl2, stronger effect = lower value 0.0575 | S. cerevisiae deletion strains, locus YOR270C, strain vph1, stronger effect = lower value 0.0967 | S. cerevisiae deletion strains, locus YOR290C, strain snf2, stronger effect = lower value 0.627 | S. cerevisiae deletion strains, locus YOR316C, strain cot1, stronger effect = lower value 0.0596 | S. cerevisiae deletion strains, locus YPL051W, strain arl3, stronger effect = lower value 0.0672 | S. cerevisiae deletion strains, locus YPL055C, strain LGE1, stronger effect = lower value 0.0641 | S. cerevisiae deletion strains, locus YPL078C, strain atp4, stronger effect = lower value 0.0676 | S. cerevisiae deletion strains, locus YPL106C, strain sse1, stronger effect = lower value 0.103 | S. cerevisiae deletion strains, locus YPL240C, strain hsp82, stronger effect = lower value 0.0557 | S. cerevisiae deletion strains, locus YPL256C, strain CLN2, stronger effect = lower value 0.13 | S. cerevisiae deletion strains, locus YPR119W, strain clb2, stronger effect = lower value 0.0619 | S. cerevisiae deletion strains, locus YPR141C, strain kar3, stronger effect = lower value 0.0641 | S. cerevisiae deletion strains, locus YPR163C, strain tif3, stronger effect = lower value 0.0693 | S. cerevisiae deletion strains, locus YPR167C, strain met16, stronger effect = lower value 0.0622 | S. cerevisiae deletion strains, strain wtn01, stronger effect = lower value 0.0586 | S. cerevisiae strains, strain wild type, stronger effect = lower value 0.05

Source: PubChem BioAssay AID1159580 (chemical genetic matrix, 2015)
